This note sets out measurements from PubChem BioAssay (NCATS).

Results filed as inconclusive are left out. Entries that show only a call come without a potency. The source made the active and inactive calls. Calls come from the whole dose curve; as a rule, active = well fitted cell-killing curve with a large enough effect; inconclusive = small, poorly fitted or top-dose-only effect, or effect the other way; inactive = flat fitted curve, though single readings scatter.

This assay relates to Tov112D. Description: Primary qHTS to identify gynecologic anti-cancer compounds using libraries of approved drugs and bioactive compounds (AID 1345084). Note: nearly all actives have a fitted effect of over 55% in size. The settings on record: Gynecologic cancer cell panel viability, ATPlite luminescence, 48 h; series mostly up to 57.5 µM. Summed up:
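Cell viability after 48 h drug treatment, ATPlite luminescence readout; five doses.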
In general terms: qHTS replaces the single test concentration by a dilution series.
`O=C1c2ccc(Nc3ccc(F)cc3F)cc2CCc2ccc(OCC(O)CO)cc21` (stereo not drawn): the Potency entry is “inactive”. Turning to `CC1(C)OC[C@H](NC(=O)Nc2ccc(Br)cc2Br)[C@H](c2ccccc2)O1`, the Potency result is “inactive”. For `COc1ccc(C(=O)Nc2c(Cl)cncc2Cl)cc1OC1CCCC1`, the Potency result was “inactive”.
